Results from PubChem BioAssay (Tox21).
Inconclusive results are not listed. The source made the active and inactive calls. Unless noted, calls come from the whole dose curve; as a rule, active = well fitted curve in the direction sought with a large enough effect in the repeat runs; inconclusive = weak or mixed curves; inactive = no such curve, though single readings can be large; an effect the other way counts as inactive or inconclusive.

What was measured:
[1] = qHTS assay for small molecule agonists of the p53 signaling pathway (AID 651631; calls by dose curve; note: nearly all actives have a fitted effect of over 15% in size)
Method in brief: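 Beta-lactamase reporter activity under p53 response elements was quantified in HCT-116 cells by FRET fluorescence, following 16 h incubation with test compounds at 37 °C and 2 h substrate development at room temperature.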

[2] = qHTS assay for small molecules that induce genotoxicity in human embryonic kidney cells expressing luciferase-tagged ATAD5 (AID 651632); note: nearly all actives have a fitted effect of over 15% in size
Method in brief: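 Reporter cells (HEK293T) express luciferase-tagged ATAD5, a protein that accumulates after DNA damage. Treat 16 hr at 37C/5% CO2, add Amplite, wait 30 min at RT, and read luminescence.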

[3] = qHTS assay for small molecule agonists of the p53 signaling pathway - cell viability (AID 651633; calls by dose curve;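 note: p53RE-bla HCT reporter cells with a stable beta-lactamase p53 reporter; series mostly up to about 83 µM; nearly all actives have a fitted effect of over 30% in size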)
Method in brief: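 p53RE-bla cells, seeded at 4,000 per well and rested 5 h at 37 C/5% CO2, received compounds in DMSO for 16 h at 37 C. CellTiter-Glo was then added, and luminescence was read after 30 min at room temperature to gauge cytotoxicity.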

[4] = qHTS assay for small molecules that induce genotoxicity in human embryonic kidney cells expressing luciferase-tagged ATAD5 - cell viability (AID 651634; calls by dose curve; note: nearly all actives have a fitted effect of over 25% in size)
Method in brief: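 Seeding of 2,000 HEK293T ATAD5-luciferase cells per well preceded pin-tool compound transfer. Plates sat 15.5 hr at 37C under 5% CO2, then fluorescence was read after 30 min with CellTiter-Fluor.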

[5] = qHTS assay for small molecule disruptors of the mitochondrial membrane potential - cell viability (AID 720634; calls by dose curve;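 note: human HepG2 liver cancer cells; series mostly up to about 83 µM; nearly all actives have a fitted effect of over 20% in size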)
Method in brief: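 Measuring cytotoxicity alongside mitochondrial potential, the screen quantified ATP by luminescence in HepG2 cells after 1 hr compound incubation and a 30 min room-temperature CellTiter-Glo step.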

[6] = qHTS assay for small molecule disruptors of the mitochondrial membrane potential (AID 720635)
Method in brief: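 HepG2 cells (2,000/well) attached overnight at 37C, then took compound for 1 hr at 37C, 5% CO2. Mito-MPS dye was added for 30 min; fluorescence was read at 490/535 nm (monomers) and 540/590 nm (aggregates).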

[7] = qHTS assay to test for compound auto fluorescence at 590 nm (red) in HepG2 cells (AID 720674)
Method in brief: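 Intrinsic compound fluorescence in the red window (Ex/Em 540/590 nm) is measured in attached HepG2 cells exposed for 1 hr, DMSO vehicle as baseline, benchmarked to Rose Bengal sodium.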

[8] = qHTS assay to test for compound auto fluorescence at 535 nm (green) in HepG2 cells (AID 720675)
[9] = qHTS assay to test for compound auto fluorescence at 460 nm (blue) in HEK293 cells (AID 720678)
Method in brief: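 HEK293, 2,000 cells/well, 10% dialyzed FBS; attach 4-5 hr 37C; pin compound or DMSO; o/n 37C/5% CO2; fluorescence 405/460 nm; triamterene-equivalent units.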

[10] = qHTS assay to test for compound auto fluorescence at 590 nm (red) in HEK293 cells (AID 720679)
Method in brief: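 Intensity at 540nm excitation and 590nm emission is reported as Rose Bengal sodium-equivalent autofluorescence. Measurements followed overnight exposure (37C, 5% CO2) of HEK293 cells, 2,000 per well, to 23 nL compound.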

[11] = qHTS assay to test for compound auto fluorescence at 535 nm (green) in HEK293 cells (AID 720680)
[12] = qHTS assay to test for compound auto fluorescence at 460 nm (blue) in HEK293 cell free culture (AID 720681)
Method in brief: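 Test compounds were pinned into cell-free culture medium (DMEM with 10% FBS) and fluorescence was read directly at Ex/Em 405/460 nm. Signals were expressed as fluorescence equivalents of triamterene, with DMSO vehicle as control.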

[13] = qHTS assay to test for compound auto fluorescence at 535 nm (green) in HEK293 cell free culture (AID 720682)
Method in brief: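 Each library compound, or DMSO control, is added by pintool to medium alone, comprising DMEM and 10% FBS. Emission at 535 nm following 485 nm excitation is quantified against fluorescein.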

[14] = qHTS assay to test for compound auto fluorescence at 590 nm (red) in HEK293 cell free culture (AID 720683)
Method in brief: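 Tox21 10K library compounds were pinned into cell-free DMEM with 10% FBS and fluorescence was read at excitation 540 nm. Activity is expressed as Rose Bengal sodium equivalency.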

[15] = qHTS assay to test for compound auto fluorescence at 590 nm (red) in HepG2 cell free culture (AID 720684)
Method in brief: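 Red fluorescence (540 nm excitation, 590 nm emission) was measured after compound transfer into cell-free MEM supplemented with 10% FBS. Values are equivalencies against Rose Bengal sodium.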

[16] = qHTS assay to test for compound auto fluorescence at 460 nm (blue) in HepG2 cell free culture (AID 720685)
Method in brief: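 Compound (23 nL) or DMSO pinned into cell-free MEM with 10% FBS; blue fluorescence read at 405/460 nm excitation/emission, expressed as auto-fluorescence equivalency to triamterene.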

[17] = qHTS assay to test for compound auto fluorescence at 535 nm (green) in HepG2 cell free culture (AID 720686)
[18] = target: Glucocorticoid receptor (Homo sapiens) (UniProt P04150); assay: qHTS assay to identify small molecule agonists of the glucocorticoid receptor (GR) signaling pathway (AID 720691; active = well fitted activation curve with a large enough effect in the signal ratio in the repeat runs, not every such curve was filed as active; the % refers to the signal ratio)
Chain of Glucocorticoid receptor (Homo sapiens) (P04150 whole entry, looked up): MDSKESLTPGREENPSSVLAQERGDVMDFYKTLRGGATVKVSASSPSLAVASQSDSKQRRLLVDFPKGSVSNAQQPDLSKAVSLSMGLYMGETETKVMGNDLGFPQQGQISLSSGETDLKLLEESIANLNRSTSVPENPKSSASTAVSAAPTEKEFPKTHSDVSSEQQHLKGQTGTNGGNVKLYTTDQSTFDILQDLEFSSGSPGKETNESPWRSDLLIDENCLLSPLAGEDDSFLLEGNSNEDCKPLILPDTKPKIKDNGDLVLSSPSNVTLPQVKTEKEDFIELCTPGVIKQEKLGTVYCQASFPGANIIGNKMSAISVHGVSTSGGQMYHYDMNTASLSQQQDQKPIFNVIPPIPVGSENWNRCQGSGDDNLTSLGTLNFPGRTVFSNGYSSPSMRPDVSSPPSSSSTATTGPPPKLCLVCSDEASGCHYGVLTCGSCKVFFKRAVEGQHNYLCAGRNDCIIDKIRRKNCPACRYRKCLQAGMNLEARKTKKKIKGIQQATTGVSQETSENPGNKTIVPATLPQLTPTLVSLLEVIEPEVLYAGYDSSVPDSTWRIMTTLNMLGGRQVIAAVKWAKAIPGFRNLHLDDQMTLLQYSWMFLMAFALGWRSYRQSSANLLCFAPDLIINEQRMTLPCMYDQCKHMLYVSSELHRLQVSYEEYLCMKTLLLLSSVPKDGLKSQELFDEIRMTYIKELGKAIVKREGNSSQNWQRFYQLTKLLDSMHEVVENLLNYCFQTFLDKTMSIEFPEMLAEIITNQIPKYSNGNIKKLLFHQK
Method in brief: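 Reporter read-out: fluorescence intensity following 2 h room-temperature LiveBLAzer B/G FRET substrate loading. Prior step: GR-bla HeLa cells held 4 h, then treated 18 h at 37 C.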

[19] = target: Glucocorticoid receptor (Homo sapiens) (UniProt P04150); assay: qHTS assay to identify small molecule antagonists of the glucocorticoid receptor (GR) signaling pathway (AID 720692; active = well fitted inhibition curve with a large enough effect in the signal ratio in the repeat runs, not every such curve was filed as active; the % refers to the signal ratio)
Method in brief: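 Dexamethasone (5 nM final) stimulated a stably integrated GRE-beta-lactamase reporter in HeLa cells during 18 h co-incubation with compounds; signal was quantified as fluorescence intensity of B/G FRET substrate after 2 h.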

[20] = qHTS assay to test for compound auto fluorescence at 460 nm (blue) in HepG2 cells (AID 720687)
Method in brief: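 Cells (2,000/well in MEM with 10% FBS) attached overnight at 37 C, then were exposed to compound or DMSO for 1 hr at 37 C, 5% CO2. Fluorescence read at Ex/Em 405/460 nm, expressed as triamterene-equivalent signal.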
% is set by controls: 0 for no effect and ±100 for the full control effect.

ClCCl
inactive: Potency [1] | Potency [2] | Potency [3] | Potency [4] | Potency [5] | Potency [6] | Potency [7] | Potency [8] | Potency [9] | Potency [10] | Potency [11] | Potency [12] | Potency [13] | Potency [14] | Potency [15] | Potency [16] | Potency [17] | Potency [18] | Potency [19]

COc1cccc(OC)c1C(=O)O
inactive: Potency [1] | Potency [2] | Potency [3] | Potency [4] | Potency [5] | Potency [6] | Potency [8] | Potency [9] | Potency [10] | Potency [11] | Potency [12] | Potency [13] | Potency [14] | Potency [15] | Potency [16] | Potency [17] | Potency [18] | Potency [19]

Clc1nnc(Cl)c2ccccc12
inactive: Potency [1] | Potency [2] | Potency [3] | Potency [4] | Potency [5] | Potency [7] | Potency [8] | Potency [9] | Potency [10] | Potency [11] | Potency [12] | Potency [13] | Potency [14] | Potency [15] | Potency [16] | Potency [17] | Potency [20] | Potency [18]

Cc1cc(C(C)(C)C)cc(C)c1CC1=NCCN1
inactive: Potency [1] | Potency [2] | Potency [3] | Potency [4] | Potency [5] | fluorescence, relative to Rose Bengal [7] 0.379% [at 18.6 µM] | fluorescence, % of fluorescein control [8] 0.0648% [at 18.6 µM] | fluorescence, % of triamterene [9] -0.0052% [at 18.6 µM] | fluorescence, % of fluorescein [11] 0.178% [at 18.6 µM] | fluorescence, % of fluorescent control [12] 0.0078% [at 18.6 µM] | activity change [13] 0.0172% [at 18.6 µM, hits give high values] | fluorescence, % of fluorescent control [14] 0.0411% [at 18.6 µM] | fluorescence, % of Rose Bengal [15] -0.207% [at 18.6 µM] | fluorescence, % of fluorescent control [16] 0.411% [at 18.6 µM] | fluorescence, % of fluorescein control [17] -0.0122% [at 18.6 µM] | fluorescence, % of fluorescent control [20] 0.013% [at 18.6 µM] | Potency [18] | Potency [19]

C=Cc1cccc(C)c1
inactive: Potency [1] | Potency [2] | Potency [3] | Potency [4] | Potency [5] | Potency [7] | Potency [8] | Potency [9] | Potency [10] | Potency [11] | Potency [12] | Potency [13] | Potency [14] | Potency [15] | Potency [16] | Potency [17] | Potency [18]

C[C@@H](O)[C@H](N)C(=O)O
inactive: Potency [1] | Potency [2] | Potency [3] | Potency [4] | Potency [6] | Potency [8] | Potency [9] | Potency [10] | Potency [11] | Potency [12] | Potency [13] | Potency [14] | Potency [15] | Potency [16] | Potency [17] | Potency [20] | Potency [18] | Potency [19]

O=C(O)c1cccc(C(F)(F)F)c1
inactive: Potency [1] | Potency [2] | Potency [3] | Potency [4] | Potency [5] | Potency [7] | Potency [8] | Potency [12] | Potency [13] | Potency [14] | Potency [15] | Potency [16] | Potency [17] | Potency [18] | Potency [19]
